Results from paper PMC5540273 (PLoS ONE, 2017).

How the values were obtained:
Details in all cases: concentration: 1 μM, replicates: in singlicate; n = 1
ULK3 = system: ULK3
VEGFR2 = system: T1, VEGFR2
T1 construct: gene KDR

VPS34 = system: T2, VPS34
T2 construct: gene PIK3C3

VRK2 = system: VRK2
WEE1 = system: WEE1
WEE2 = system: WEE2
WNK1 = system: WNK1
WNK2 = system: WNK2
WNK3 = system: WNK3
WNK4 = system: WNK4
YANK1 = system: T3, YANK1
T3 construct: gene STK32A

YANK2 = system: T4, YANK2
T4 construct: gene STK32B

YANK3 = system: T5, YANK3
T5 construct: gene STK32C

YES = system: T6, YES
T6 construct: gene YES1

YSK1 = system: T7, YSK1
T7 construct: gene STK25

YSK4 = system: T8, YSK4
T8 construct: gene MAP3K19

ZAK = system: ZAK
ZAP70 = system: ZAP70
p38-alpha = system: T9, p38-alpha
T9 construct: gene MAPK14

p38-beta = system: T10, p38-beta
T10 construct: gene MAPK11
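Also: KINOMEscan kinase panel screen.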

| SMILES | %Inh (ULK3) [%] | %Inh (VEGFR2) [%] | %Inh (VPS34) [%] | %Inh (VRK2) [%] | %Inh (WEE1) [%] | %Inh (WEE2) [%] | %Inh (WNK1) [%] | %Inh (WNK2) [%] | %Inh (WNK3) [%] | %Inh (WNK4) [%] | %Inh (YANK1) [%] | %Inh (YANK2) [%] | %Inh (YANK3) [%] | %Inh (YES) [%] | %Inh (YSK1) [%] | %Inh (YSK4) [%] | %Inh (ZAK) [%] | %Inh (ZAP70) [%] | %Inh (p38-alpha) [%] | %Inh (p38-beta) [%] |
| --- | --- | --- | --- | --- | --- | --- | --- | --- | --- | --- | --- | --- | --- | --- | --- | --- | --- | --- | --- | --- |
| Cc1cccc(-c2nc(Nc3ccc4c(cnn4C)c3)c3ccccc3n2)n1 [GW876731] | 0 | 0 | 56 | 15 | 0 | 0 | 18 | 7 | 21 | 0 | 0 | 0 | 32 | 0 | 0 | 42 | 0 | 14 | 10 | 7 |
| COc1cc(OC)cc(-c2cc3cnc(N)nc3nc2NC(=O)NC(C)(C)C)c1 | 0 | 36 | 0 | 0 | 0 | 5 | 0 | 0 | 0 | 0 | 11 | 19 | 0 | 100 | 0 | 15 | 15 | 0 | 6 | 7 |
| COc1ccc(Nc2nccc(N3CCC(NS(=O)(=O)c4ccc(NC(C)=O)cc4)C3)n2)cc1 (centres unmarked) [GSK1379729] | 42 | 0 | 92.3 | 16 | 37 | 11 | 24 | 38 | 0 | 29 | 8 | 3 | 0 | 10 | 0 | 1 | 24 | 0 | 82 | 17 |
| COc1cc2ncn(-c3cc(OCCCc4ccccc4)c(C(N)=O)s3)c2cc1OC [GSK205189] | 3 | 0 | 0 | 0 | 12 | 4 | 0 | 8 | 0 | 0 | 0 | 0 | 19 | 0 | 0 | 0 | 0 | 0 | 0 | 0 |
| CCS(=O)(=O)c1ccc(OC)c(Nc2ncc(-c3ccc(F)cc3)o2)c1.Cl [GW591947] | 0 | 0 | 21 | 0 | 12 | 0 | 2 | 4 | 21 | 0 | 11 | 2 | 2 | 6 | 3 | 10 | 0 | 0 | 0 | 0 |
| O=C1NC(=O)C(c2ccccc2)=C1Nc1cccc(O)c1 [SB-390534] | 26 | 7 | 19 | 0 | 0 | 1 | 0 | 0 | 0 | 9 | 0 | 0 | 0 | 0 | 8 | 0 | 8 | 0 | 1 | 3 |
| Cc1cccc(-c2cc(-c3c[nH]nc3-c3ccccn3)ccn2)c1 [GW679395] | 5 | 0 | 0 | 26 | 13 | 1 | 11 | 22 | 36 | 38 | 0 | 0 | 15 | 29 | 0 | 36 | 0 | 0 | 47 | 0 |
| Nc1ncnc2c1ncn2-c1cccc2ccccc12 [SKF-97184] | 30 | 0 | 56 | 29 | 0 | 0 | 15 | 0 | 29 | 15 | 0 | 80 | 4 | 0 | 12 | 23 | 0 | 37 | 0 | 0 |
| COc1cccc(-n2cnc3c(N)ncnc32)c1 [SKF-97416] | 27 | 15 | 45 | 8 | 2 | 0 | 7 | 0 | 38 | 43 | 4 | 0 | 1 | 0 | 0 | 45 | 42 | 25 | 0 | 22 |
| Cl.NS(=O)(=O)c1cccc(Nc2cc(-c3ccc(F)cc3)n[nH]2)c1 [GW824645] | 12 | 35 | 29 | 18 | 0 | 0 | 35 | 0 | 25 | 13 | 0 | 0 | 0 | 0 | 8 | 0 | 0 | 0 | 0 | 0 |
| COc1cccc(C2=C(N(C)c3ccccc3)C(=O)NC2=O)c1 [SB-334865] | 12 | 1 | 0 | 10 | 4 | 0 | 8 | 0 | 20 | 15 | 0 | 0 | 2 | 21 | 8 | 37 | 20 | 0 | 14 | 0 |
| Cc1nnc(-c2ccc(C)c(-c3ccc(C(=O)O)cc3)c2)o1 [GW608005] | 0 | 3 | 0 | 0 | 0 | 0 | 30 | 0 | 15 | 0 | 0 | 0 | 9 | 0 | 0 | 15 | 0 | 0 | 0 | 0 |
| Cc1nn2c(=O)cc(N3CCOCC3)nc2n1Cc1cccc(Cl)c1Cl [GSK2342769] | 11 | 0 | 95.4 | 0 | 1 | 9 | 0 | 3 | 13 | 0 | 0 | 0 | 22 | 13 | 0 | 32 | 9 | 0 | 0 | 0 |
| O=C(Nc1n[nH]c2nc(-c3ccccc3)c(Cl)cc12)C1CC1 [SB-734909] | 0 | 15 | 0 | 0 | 0 | 0 | 1 | 0 | 7 | 0 | 17 | 0 | 0 | 0 | 0 | 85 | 14 | 10 | 24 | 39 |
| Nc1nc(-c2ccccc2F)c(-c2ccnc3ccccc23)s1 [GW560459] | 4 | 0 | 0 | 37 | 0 | 0 | 11 | 7 | 35 | 48 | 39 | 8 | 0 | 0 | 13 | 13 | 17 | 13 | 99.8 | 0 |
| Cc1nc(N(C)[C@H]2CN(C(=O)CC#N)CC[C@H]2C)c2cc[nH]c2n1 | 0 | 0 | 0 | 0 | 0 | 13 | 0 | 0 | 0 | 0 | 0 | 0 | 6 | 18 | 0 | 0 | 0 | 0 | 0 | 1 |
| COc1ccc(-c2cc3c(C)nc(N)nc3n([C@H]3CC[C@H](O)CC3)c2=O)cn1 | 0 | 0 | 0 | 0 | 0 | 0 | 0 | 0 | 0 | 18 | 0 | 0 | 0 | 0 | 0 | 0 | 0 | 0 | 0 | 0 |
| Cn1c(=O)c(F)c(Nc2ccc(I)cc2F)c2c(=O)n(OC[C@H](O)CO)cnc21 | 13 | 0 | 0 | 0 | 29 | 4 | 0 | 0 | 0 | 11 | 0 | 10 | 0 | 0 | 0 | 0 | 19 | 0 | 13 | 11 |
| CN1C(=O)C(Nc2ccccc2)=C(c2ccccc2)C1=O [SB-300079] | 7 | 0 | 30 | 19 | 51 | 1 | 0 | 0 | 33 | 26 | 0 | 2 | 0 | 0 | 3 | 8 | 0 | 23 | 0 | 10 |
